Experimental data taken from paper PMC5540273 (PLoS ONE, 2017).

Legend:
Conditions in all cases: concentration: 1 μM, replicates: in singlicate; n = 1
[1] = tested on: JAK1(JH2domain-pseudokinase)
[2] = tested on: JAK2(JH1domain-catalytic)
[3] = tested on: JAK3(JH1domain-catalytic)
JNK1 = tested on: T1, JNK1
T1 construct: gene MAPK8

JNK2 = tested on: T2, JNK2
T2 construct: gene MAPK9

JNK3 = tested on: T3, JNK3
T3 construct: gene MAPK10

KIT-autoinhibited = tested on: KIT-autoinhibited
KIT = tested on: KIT
LATS1 = tested on: LATS1
LATS2 = tested on: LATS2
LCK = tested on: LCK
LIMK1 = tested on: LIMK1
LIMK2 = tested on: LIMK2
LKB1 = tested on: T4, LKB1
T4 construct: gene STK11

LOK = tested on: T5, LOK
T5 construct: gene STK10

LRRK2 = tested on: LRRK2
LTK = tested on: LTK
LYN = tested on: LYN
LZK = tested on: T6, LZK
T6 construct: gene MAP3K13

MAK = tested on: MAK
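Further: KINOMEscan kinase panel screen.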

Structure (SMILES)	%Inh [1]	%Inh [2]	%Inh [3]	%Inh (JNK1)	%Inh (JNK2)	%Inh (JNK3)	%Inh (KIT-autoinhibited)	%Inh (KIT)	%Inh (LATS1)	%Inh (LATS2)	%Inh (LCK)	%Inh (LIMK1)	%Inh (LIMK2)	%Inh (LKB1)	%Inh (LOK)	%Inh (LRRK2)	%Inh (LTK)	%Inh (LYN)	%Inh (LZK)	%Inh (MAK)
Cc1ccc(C)c(NC(=O)NC2CCN(c3ccnc(Nc4ccc(F)cc4)n3)C2)c1 (stereo not shown) [GSK1379720]	0%	0%	0%	45%	10%	0%	0%	14%	12%	0%	0%	9%	0%	2%	0%	0%	17%	4%	41%	6%
COc1cccc(NC(=O)NC2CCN(c3ccnc(Nc4cc(OC)c(OC)c(OC)c4)n3)C2)c1 (stereo not shown) [GSK1379763]	29%	88%	0%	28%	27%	39%	17%	98.5%	0%	13%	14%	21%	34%	2%	43%	0%	62%	0%	25%	23%
Nc1n[nH]c2cnc(-c3ccccc3)cc12 [SB-642124]	0%	75%	91%	13%	0%	6%	12%	0%	0%	2%	0%	19%	1%	0%	0%	12%	0%	3%	0%	37%
Cl.Cl.NCC(NC(=O)c1cc(-c2ccccc2)c(-c2ccnc3[nH]ccc23)s1)c1ccccc1 (stereo not shown) [GSK1321561]	0%	41%	50%	48%	57%	45%	0%	12%	3%	11%	87%	0%	0%	0%	0%	0%	21%	66%	0%	23%
CSc1cccc2c(-c3ccncn3)c(-c3ccc(F)cc3)nn12 [GW514786]	9%	9%	0%	24%	71%	75%	0%	0%	0%	16%	20%	11%	0%	0%	0%	34%	0%	0%	20%	0%
CN1CCN(CCCNc2nccc(-c3c(-c4ccc(F)cc4)nn4cc(C(F)(F)F)ccc34)n2)CC1 [GW621581]	0%	32%	0%	58%	91.7%	91.9%	0%	7%	0%	0%	36%	0%	0%	5%	0%	69%	0%	0%	0%	3%
CCCCc1nn2ncccc2c1-c1ccnc(Nc2ccc(N3CCN(C)CC3)cc2)n1 [GW684941]	4%	87%	27%	95.1%	98.9%	97.6%	97%	100%	0%	0%	99.1%	70%	97%	0%	60%	60%	0%	83%	28%	20%
CCn1c(-c2nonc2N)nc2c(C#CC(C)(C)O)nc(OC[C@H](N)c3ccccc3)cc21 [GSK943949]	0%	8%	4%	0%	0%	0%	4%	0%	59%	100%	1%	11%	6%	31%	1%	14%	0%	1%	0%	0%
Nc1ncc(-c2cccnc2)c2scc(-c3ccc4c(c3)CCN4C(=O)Cc3ccccc3)c12 [GSK683281]	1%	14%	0%	22%	37%	9%	7%	98.5%	0%	19%	70%	22%	36%	10%	75%	0%	50%	45%	0%	28%
COc1cc2c(cc1OCCN1CCNCC1)ncc1c3ccc(C#N)cc3[nH]c21	45%	64%	85%	13%	0%	0%	55%	70%	0%	42%	45%	0%	0%	15%	42%	99.3%	0%	0%	100%	2%
O=c1[nH]cc(-c2ccc(N3CCOCC3)cc2)c2sc(-c3cn[nH]c3)cc12 [GSK2276055]	77%	100%	39%	24%	14%	10%	22%	76%	0%	62%	9%	0%	0%	0%	0%	0%	5%	0%	0%	30%
COc1cccc(-c2ccc3c(NC(=O)C4CC4)n[nH]c3n2)c1 [SB-710903]	0%	17%	0%	29%	14%	5%	0%	15%	9%	10%	23%	14%	55%	0%	0%	0%	0%	1%	47%	24%
Nc1ncc(-c2ccc3nccc(-c4ccncc4)c3c2)cc1S(=O)(=O)N1CCOCC1 [GSK1627798]	0%	0%	0%	26%	19%	10%	0%	16%	0%	0%	20%	0%	0%	0%	0%	0%	0%	0%	0%	22%
O=C(NC1CCN(c2ccnc(Nc3ccc(F)cc3)n2)C1)c1cc2ccccc2s1 (stereo not shown) [GSK1379716]	0%	0%	0%	24%	29%	13%	0%	21%	7%	0%	32%	0%	0%	19%	0%	0%	10%	0%	23%	38%
COc1cccc(C(=O)Nc2cccc(Oc3ccc4nc(NC(=O)C5CC5)cn4n3)c2)c1	8%	13%	0%	0%	10%	0%	99.7%	100%	0%	0%	99.2%	19%	23%	0%	96.2%	3%	27%	92.9%	0%	0%
COc1ccc(Nc2nccc(NCCNC(=O)c3cc4ccccc4s3)n2)cc1 [GSK1379896]	0%	23%	0%	6%	27%	6%	0%	5%	0%	0%	19%	0%	0%	1%	0%	0%	0%	0%	0%	27%
CCS(=O)(=O)c1ccc(OC)c(Nc2nccc(-c3c(-c4cccc(NC(=O)c5c(F)cccc5F)c4)nn4ncccc34)n2)c1 [GSK326180]	0%	0%	0%	32%	68%	46%	0%	32%	0%	2%	56%	23%	3%	0%	92.1%	0%	19%	30%	0%	15%
